Screening results from PubChem BioAssay.
An excerpt weighted towards active compounds, which were near 5.7% of everything screened.
AHR activator: AHR activators, primary screen, cell-based, luminescence, luciferase reporter, human; Aryl hydrocarbon receptor (Homo sapiens), P35869; AHR-responsive luciferase reporter cells; activation, % at 5 µM; 320,000 tested, 2.5% active; in the data active = activation above about 47%;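 also: 0% = vehicle wells and 100% = reference agonist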
DAX1 inh-1: DAX1 (NR0B1) inhibitors, primary screen, cell-based, HEK293, Gal4-DAX1, luciferase luminescence; 340,000 tested, 0.99% active; inhibition, % at 6.75 µM; HEK293 Gal4-DAX1 luciferase reporter; Nuclear receptor subfamily 0 group B member 1 (Homo sapiens), P51843; AID 504766, 2011;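 active = inhibition above the mean over all tested compounds plus 3 SD, cut at about 4.2% in these data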;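 also: 0% = DAX1-transfected cells with DMSO and 100% = empty-vector control cells with DMSO; inhibition shows as a rise in luminescence from relieved DAX1 repression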
hcDAF-12 act: H. contortus DAF-12 nuclear receptor activators, primary screen, cell-based, luminescence, HEK293, lit1-tk-luc reporter | HEK293 hcDAF-12 lit1-tk-luc reporter; 0% DMSO, 100% Δ7-dafachronic acid | 370,000 tested, 1.4% active | activation, % at 6.8 µM;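 active = activation above the mean of all tested compounds plus 3 SD, cut at about 5.5% in these data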;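 also: 100% = response to 3 µM Δ7-dafachronic acid high control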
DAX1 inh-2: DAX1 (NR0B1) inhibitors on StAR promoter, primary screen, cell-based, luminescence, SF-1 (NR5A1), full-length DAX-1. HEK293T StAR-luciferase reporter, SF-1/DAX-1 repression relief. inhibition, % at 6.8 µM. 370,000 tested, 1.1% active;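 active = inhibition above the mean over all tested compounds plus 3 SD, cut at about 3.6% in these data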;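 also: 0% = DAX-1 cells with DMSO and 100% = cells lacking DAX-1 with DMSO; higher inhibition means more luminescence from relief of DAX-1 repression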
ssDAF-12 act: S. stercoralis DAF-12 nuclear receptor activators, primary screen, cell-based, luminescence, HEK293, GRIP1 co-expression, lit1-tk-luc; Nuclear hormone receptor DAF-12 (Strongyloides stercoralis); HEK293 ssDAF-12/GRIP1 lit1-tk-luc reporter; % of 3 µM dafachronic acid response; activation, % at 6.8 µM; 370,000 tested, 1% active; AID 652126, 2013;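 active = activation above the mean over all tested compounds plus 3 SD, cut at about 0.9% in these data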;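 also: 0% = DMSO-only wells and 100% = 3 µM delta7-dafachronic acid wells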
hgDAF-12 ag: H. glycines DAF-12 receptor agonists, primary screen, cell-based, luminescence, HEK293, GAL4 fusion, UAS-luciferase; Nuclear hormone receptor DAF-12 (Heterodera glycines), GAL4 fusion; HEK293 GAL4-hgDAF12 UAS-luciferase reporter, agonist luminescence; normalized to butyrate control; activation, % at 6.8 µM; 370,000 tested, 1.8% active; AID 687014, 2013;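 active = activation above a cutoff set at the mean of all screened compounds plus 3 SD, cut at about 10% in these data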;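 also: 0% = DMSO wells and 100% = sodium butyrate wells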
LXRb hcDAF ctr: LXR agonists, Gal4 luciferase reporter, confirmation, counter-screen for hcDAF-12 agonist project, cell-based, luminescence, HEK293, H. contortus campaign; shares compounds with hcDAF-12 act; HEK293 Gal4-LXR tk-luc reporter, 24 h; normalized: DMSO 0%, positive control 100%; activation, % at 6.8 µM; 3,400 tested, under 10 active; AID 743027, 2013;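 active = mean percent activation of the reporter above a cutoff set as the average over tested compounds plus their standard deviation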
hcDAF12 conf: H. contortus DAF-12 receptor agonists, confirmation, cell-based, luminescence, HEK293, lit1-tk-luc, triplicate | shares compounds with hcDAF-12 act | HEK293 hcDAF-12 lit1-tk-luc reporter; % of Δ7-dafachronic acid response | activation, % at 6.8 µM | 3,400 tested, 61% active | AID 743032, 2013;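 active = mean activation across triplicate tests above the threshold derived from the earlier primary screen, cut at about 5.5% in these data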;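 also: 0% = DMSO only wells and 100% = 3 µM Δ7-dafachronic acid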
* = called active by the depositor; . = not tested or not shown.

SMILES	AHR activator	DAX1 inh-1	hcDAF-12 act	DAX1 inh-2	ssDAF-12 act	hgDAF-12 ag	LXRb hcDAF ctr	hcDAF12 conf
CN(C)C(=O)c1ccc(N=Nc2c(O)c3ccccc3[nH]c2=O)cc1	.	-1	4	-1	0	5	.	.
COc1cccc(Cn2nnc(C(=O)Nc3ccc(C)cc3)c2N)c1	-2	-1	0	0	-1	2	.	.
COC(=O)C1=C(C)N(Cc2ccccc2C(F)(F)F)C(=NCc2ccc3c(c2)OCO3)NC1c1cccc(Cl)c1 (stereo not drawn)	.	.	2	-1	0	2	.	.
CCn1cc(Cl)c(C(=O)N2N=C3/C(=C/c4cccs4)CCCC3C2c2cccs2)n1 (stereo not drawn)	27	0	6.6*	-1	-1	2	0	5
Clc1ccccc1/C=C/c1nc(-c2ccccn2)no1	-11	-7	0	0	-1	0	.	.
CCCOc1ccc(OCCN2CCCC(C)C2)cc1 (stereo not drawn)	0	-1	0	0	-1	2	.	.
O=C(Nc1ccc(Cl)cc1Cl)c1ccc(Br)o1	32	2	8.2*	1	0	8	1	6.4*
CC(C)c1ccc(NC(=S)N2CCCC(c3ccc(F)cc3)=N2)cc1	7	3	1	0	-1	1	.	.
O=C1/C(=C\Nc2ccc(OC(F)(F)F)cc2)CCN1c1ncccn1	6	0	1	1	-1	2	.	.
CCCCC(=O)/C=C/n1c(=S)oc2ccccc21	2	0	6.6*	1	1	8	0	4
CSc1cccc(NC(=O)c2c(Cl)cnn2C)c1	8	0	1	-1	-2	0	.	.
Cc1cccn2c1nc(=S)n2C(=O)c1ccco1	15	1	9.5*	2	0	12*	1	9.2*
O=C(Nc1ccc2ccccc2c1)c1ccccc1[N+](=O)[O-]	.	4	7.9*	2	1	10	0	4
Cn1c(=O)c(C(=O)CN2CCc3ccccc32)c(N)n(Cc2ccccc2)c1=O	14	1	8.0*	0	1	4	0	2
Cc1cc(C)c2oc(-c3ccc(Cl)c(NC(=O)c4ccc(C#N)cc4F)c3)nc2c1	44	1	6.6*	0	0	1	0	5.7*
Cc1ccc(-c2nc(CS(=O)(=O)CC(=O)NCCCN(Cc3ccccc3)C(C)C)c(C)o2)cc1	1	-1	-1	3	-1	1	.	.
O=C(CSc1ncn[nH]1)N1c2ccccc2Sc2ccccc21	2	0	-2	0	-1	2	.	.
Cc1cccc(NC(=S)Nc2cccc3ccccc23)c1	63*	1	7.2*	-1	1.4*	5	0	11*
CC(=O)NC(Cc1ccccc1)C(=O)OCC(=O)c1ccc(Br)cc1 (stereo not drawn)	-4	0	0	0	-2	1	.	.
COCc1c(C#N)c(NCc2cc(OC)c(OC)c(OC)c2)nc(C)c1[N+](=O)[O-]	1	-6	-5	-1	-3	-6	.	.
CCOC(=O)N/C(N)=N/c1nc2ccccc2s1	2	0	7.0*	4.2*	0	11*	1	5
CN(C)S(=O)(=O)c1ccc(C(=O)Oc2ccccc2)cc1	2	1	12*	-1	-1	2	0	1
CN1CCN(C(=O)c2cc3sc4ccccc4c3s2)CC1	0	.	7.3*	4.5*	0	13*	1	5
Cn1cc(/C=C2\SC(=S)N(NC(=O)c3cccc(Cl)c3)C2=O)c2ccccc21	.	0	-1	0	-1	3	.	.
CN1CCN(c2ccc(C(=O)c3ccc(F)cc3)cc2)CC1	11	2	8.9*	2	-1	12*	1	5
SMILES	AHR activator	DAX1 inh-1	hcDAF-12 act	DAX1 inh-2	ssDAF-12 act	hgDAF-12 ag	LXRb hcDAF ctr	hcDAF12 conf
O=C(/C=C1\C(=O)Nc2ccccc21)/C=C1\C(=O)Nc2ccccc21	.	-1	11*	0	0	2	0	3
CCOC(=O)N1CCN(C(=O)c2cc3c(s2)-c2ccc(Cl)cc2S(=O)(=O)C3)CC1	0	1	0	0	-1	-2	.	.
O=C(CNc1n[nH]c(=O)[nH]c1=O)N/N=C/C1CC=CCC1 (stereo not drawn)	0	1	0	0	-1	1	.	.
COC(=O)C1=NN(c2ccccc2OC)C2C(=O)N(c3ccccc3OC)C(=O)C12 (stereo not drawn)	13	0	7.2*	1	0	2	0	0
Cc1ccc(-c2cc(=O)c3cc(C)ccc3[nH]2)cc1	33	-2	7.0*	1	1	8	1	7.0*
Cc1ccc(-c2nc(NCCN3CCOCC3)c3ccccc3n2)cc1	66*	2	6.8*	2	0	11*	0	6.4*
O=C(Nc1nc2ccccc2[nH]1)c1cccc(Br)c1	57*	0	8.6*	1	1	12*	1	7.1*
CCOC(=O)CCCCCC(=O)Nc1ccc2c(c1)C(=O)N([C@H](C)CO)C[C@@H](C)[C@H](CN(C)Cc1ccc3c(c1)OCO3)O2	0	0	1	1	0	-1	.	.
COc1cc(Cl)ccc1OCc1cc(C(=O)N(C)Cc2cccc3cnccc23)no1	-5	0	-2	-5	-1	-2	.	.
C(=C\c1ccc2ccccc2n1)/c1ccccc1	41	-2	14*	2	1.3*	6	1	13*
CC(=O)N(/N=C1/C(=O)Nc2ccccc21)c1ccccc1	32	1	12*	1	1.2*	2	1	10*
